Inconclusive results are not listed. Entries that show only a call come without a potency. Calls of active or inactive are those of the source. Calls follow the shape of the dose curve; as a rule, active = well fitted inhibition curve with a large enough effect; inconclusive = small, poorly fitted or top-dose-only effect, or effect the other way; inactive = flat fitted curve, though single readings scatter.
These molecules were tested against ATP-dependent 6-phosphofructokinase (Trypanosoma brucei brucei) (UniProt O15648) (assay: qHTS Assay to Find Inhibitors of T. brucei phosphofructokinase: hit validation (AID 492961;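 also: luminescence reports ADP formed as PFK phosphorylates fructose-6-phosphate with ATP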)). Conditions: T. brucei PFK, ADP-Glo luminescence; series mostly up to 51.4 µM.
How it was run: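 Measures ADP output of PFK (1.25 nM) at 0.1 mM ATP, 0.5 mM F6P, pH 8.0 TEA buffer with 5 mM MgCl2. No-enzyme wells define full inhibition; uninhibited enzyme wells define zero.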

ATP-dependent 6-phosphofructokinase (Trypanosoma brucei brucei), sequence (O15648 whole entry, looked up): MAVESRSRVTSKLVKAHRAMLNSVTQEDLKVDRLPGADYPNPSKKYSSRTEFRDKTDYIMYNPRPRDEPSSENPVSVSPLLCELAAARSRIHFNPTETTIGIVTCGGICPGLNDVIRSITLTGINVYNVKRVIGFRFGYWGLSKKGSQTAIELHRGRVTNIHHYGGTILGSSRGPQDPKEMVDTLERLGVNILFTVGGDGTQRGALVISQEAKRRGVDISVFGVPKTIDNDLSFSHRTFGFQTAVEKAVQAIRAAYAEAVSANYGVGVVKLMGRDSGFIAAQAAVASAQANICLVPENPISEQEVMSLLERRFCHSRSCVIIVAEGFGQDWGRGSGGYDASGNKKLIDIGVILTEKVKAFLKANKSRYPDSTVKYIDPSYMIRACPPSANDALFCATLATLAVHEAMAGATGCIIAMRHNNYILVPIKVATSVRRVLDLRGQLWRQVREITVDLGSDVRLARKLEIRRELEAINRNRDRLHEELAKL

| Compound | Potency |
| --- | --- |
| CC(C)Cc1ccc(CC(=O)O)cc1 | inactive |
| COc1ccc(/C=N/NC(=O)c2ccncc2)cc1OC | inactive |
| C[C@@H](O)[C@H]1C(=O)N2C(C(=O)O)=C(S[C@@H]3CN[C@H](CNS(N)(=O)=O)C3)[C@H](C)[C@H]12 | inactive |
| O=C1C(=O)c2ccccc2C(O)=C1C1CCC(c2ccc(Cl)cc2)CC1 (stereo unspecified) | inactive |
| Nc1ccc(C(=O)NCC(=O)O)cc1 | inactive |
| CC(C)CCCC(C)N (stereo unspecified) | inactive |
| Cc1cc(-c2ccccc2)nnc1NCCN1CCOCC1 | inactive |
| O=C(CN1CCN(Cc2ccc3c(c2)OCO3)CC1)N1c2ccccc2Sc2ccccc21 | inactive |
| COc1cc(C(=O)NCc2ccc(OCCN(C)C)cc2)cc(OC)c1OC | inactive |
| O=C(CCCN1CC=C(n2c(=O)[nH]c3ccccc32)CC1)c1ccc(F)cc1 | inactive |
| O=C(Nc1cccc(C2=NCCN2)c1)Nc1cccc(C2=NCCN2)c1 | inactive |
| NS(=O)(=O)c1cc(C(=O)O)cc(N2CCCC2)c1Oc1ccccc1 | inactive |
| CC(=O)Nc1ccc(S(=O)(=O)Nc2ccc([N+](=O)[O-])cc2)cc1 | inactive |
| Oc1c(Cl)cc(Cl)c(Cl)c1Cc1c(O)c(Cl)cc(Cl)c1Cl | inactive |
| CCCCNc1ccc(C(=O)OCCOCCOCCOCCOCCOCCOCCOCCOCCOC)cc1 | inactive |
| N=C(N)N1CCc2ccccc2C1 | inactive |
| O=C1C(O)=C(O)C(=O)C(O)=C1O | inactive |
| CCc1oc2ccccc2c1C(=O)c1cc(Br)c(O)c(Br)c1 | inactive |

| Compound | Potency |
| --- | --- |
| OC[C@H]1O[C@@H]2O[C@H]3[C@H](O)[C@@H](O)[C@@H](O[C@H]4[C@H](O)[C@@H](O)[C@@H](O[C@H]5[C@H](O)[C@@H](O)[C@@H](O[C@H]6[C@H](O)[C@@H](O)[C@@H](O[C@H]7[C@H](O)[C@@H](O)[C@@H](O[C@H]8[C@H](O)[C@@H](O)[C@@H](O[C@H]1[C@H](O)[C@H]2O)O[C@@H]8CO)O[C@@H]7CO)O[C@@H]6CO)O[C@@H]5CO)O[C@@H]4CO)O[C@@H]3CO | inactive |
| Cc1ccc(O)c([C@H](CCN(C(C)C)C(C)C)c2ccccc2)c1 | inactive |
| Clc1cccc(C(c2ccc3nc[nH]c3c2)n2ccnc2)c1 (stereo unspecified) | inactive |
| C#C[C@]1(OC(C)=O)CC[C@H]2[C@@H]3CCC4=C/C(=N/O)CC[C@@H]4[C@H]3CC[C@@]21CC | inactive |
| C#C[C@]1(O)CC[C@H]2[C@@H]3CCC4=CC(=O)CC[C@@H]4[C@H]3CC[C@@]21CC | inactive |
| CCCCCN=C(N)N/N=C/c1c[nH]c2ccc(OC)cc12 | inactive |
| CCNC(=O)/C=C/c1cccc(Br)c1 | inactive |
| O[C@@H](c1cc(C(F)(F)F)nc2c(C(F)(F)F)cccc12)[C@H]1CCCCN1 | inactive |
| NS(=O)(=O)Cc1noc2ccccc12 | inactive |
| O=C(O)c1ccc(S(=O)(=O)N(Cl)Cl)cc1 | inactive |
| C=CCN1CCc2nc(N)sc2CC1 | inactive |
| CC(=O)Nc1ccc(OC(=O)c2ccccc2OC(C)=O)cc1 | inactive |
| CC(=O)N[C@@H](CCC(=O)O)C(=O)O | inactive |
| OCCOCCN1CCN(C2=Nc3ccccc3Sc3ccccc32)CC1 | inactive |
| COc1cc(N)c(Cl)cc1C(=O)NC1CCN(Cc2ccccc2)CC1 | inactive |
| Nc1nc(N)c(-c2ccccc2)s1 | inactive |
| C[N+]1(CC2COC(c3ccccc3)(C3CCCCC3)O2)CCCCC1 (stereo unspecified) | inactive |
| Oc1ccccc1C=NCc1ccccc1 | inactive |

From PubChem BioAssay (NCATS)
